Shiga toxin inh: A qHTS for Small Molecule Inhibitors of Shiga Toxin; Vero cells, Shiga toxin protein synthesis inhibition reporter; inhibition, % at 38.7 µM; actives 9.2% (n = 290,000); in the data active means inhibition mostly above about 28%, no sharp cut-off; inactive means mostly below about 43%; further: 0% is about no effect
Pf growth 96h: Primary qHTS for delayed death inhibitors of the malarial parasite plastid, 96 hour incubation | P. falciparum luciferase reporter growth, 96 h | actives 6.9% (n = 320,000) | Potency, µM (highest dose often 28.7 µM), without a hit: at the highest dose activity change, negative = inhibition, actives largely listed as inhibitors | AID 504834, 2011; further: potency means the concentration at half of the fitted maximal effect; on the % scale 0 is the no-effect control and ±100 the full control effect
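Infected RBCs, 2% Hct / 0.05% parasitemia final; luciferase-reporter P. falciparum; cpd 96 h, 37 C, 5% CO2; luciferase detection reagent; luminescence.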
HCV inh: qHTS Assay for Inhibitors of Hepatitis C Virus (HCV); Huh7.5.1 HCVcc-Cre infection, luciferase reporter, 44 h; Potency, µM (top dose mostly 41.8 µM), without a hit: top-dose activity change, negative = inhibition, usual class: inhibitors; actives 3.4% (n = 340,000); further: potency means the concentration at half of the fitted maximal effect; on the % scale 0 is the no-effect control and ±100 the full control effect
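After 44 h co-culture of compound, cells and HCVcc-Cre (~0.5 moi), substrate is added for 15 min at room temperature and luciferase measured over 15 sec. Cells were seeded at 1,000/well and pre-cultured 4 h.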
Pf growth 48h: Primary qHTS for delayed death inhibitors of the malarial parasite plastid, 48 hour incubation; P. falciparum luciferase growth in erythrocytes, 48 h; Potency, µM (titrated, usually from 28.7 µM), for the others: at the top dose activity change, negative = inhibition, usual class: inhibitors; actives 5.9% (n = 310,000); further: potency means the concentration at half of the fitted maximal effect; on the % scale 0 is the no-effect control and ±100 the full control effect
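Cell-based growth assay: transgenic P. falciparum expressing firefly luciferase, cultured in red cells within RPMI 1640 containing 0.5% w/v Albumax, 24 mM bicarbonate and gentamycin. A drop in luciferase activity indicates inhibition.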
Cycloheximide cs: Cycloheximide Counterscreen for Small Molecule Inhibitors of Shiga Toxin; cell reporter, cycloheximide protein synthesis inhibition counterscreen; max response, %; actives 12% (n = 300,000); in the data active means max response mostly above about 13%, no sharp cut-off; inactive means mostly below about 14%; further: read at 38.3 µM for the half of the compounds with a filed dose; 0% is about no effect
AMA1 RON2 block: qHTS for Inhibitors of AMA1-RON; Towards Development of Antimalarial Drug Lead: Primary Screen. AlphaScreen AMA1-biotinylated RON2 peptide binding. Potency, µM (doses to about 58.2 µM), without a hit: at the highest dose activity change, negative = inhibition, usual class: inhibitors. Plasmodium falciparum AMA1 (3D7) - RON2 peptide interaction. AID 720542, 2013. actives 0.2% (n = 360,000);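 further: potency means the concentration at half of the fitted maximal effect; 0% = vehicle wells and -100% = peptide control; nearly all actives have a fitted effect of over 45% in size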
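AMA1 (3D7) with his tag at 25 nM final met compounds first, then biotinylated RON2 peptide at 25 nM; detection used donor plus acceptor beads, 10 µg/mL apiece, read by AlphaScreen after 30 min at room temperature.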
Active calls of the source: *; i = inactive; ? = inconclusive; / = no result given; + = active, no number; [ ] = dose if it differs, or a comment. Rows were chosen to be rich in hits. Some 21% of all compounds tested hit in one or more screens of this group. Unless noted, the call rests on the fitted dose curve; in most records, active means well fitted curve in the direction sought with a large enough effect; inconclusive means small, poorly fitted or top-dose-only effect, or another doubt; inactive means no such curve, though single readings can be large; an effect the other way counts as inactive or inconclusive.

SMILES	Shiga toxin inh	Pf growth 96h	HCV inh	Pf growth 48h	Cycloheximide cs	AMA1 RON2 block
CCCN(CCC)CCCNC(=O)Cn1cnc2sc(C)c(S(=O)(=O)N3CCOCC3)c2c1=O	-11.8	33.6%	18.9%	12.6%	3.4	-1.0%
CCCN1CCc2c(sc3nc(SCC)n(-c4ccc(OC)cc4)c(=O)c23)C1	0.6	0.586µM*	?	5.86µM*	-3.8	-1.7%
CC(C)(C)NCC(O)c1cc(O)cc(O)c1 (stereo unspecified)	0.6	-0.6%	0.3%[8.37 µM]	-5.4%	0.4	10.3%
O=C1c2ccccc2C(=O)c2c(/C=C/N3CCCCC3)ccnc21	/	/	-20.8%	/	/	-5.5%
Clc1ccccc1Nc1nc2ccccc2o1	/	i	-17.2%	381.1%	/	15.8%
Clc1cncc(Cl)c1NNc1c2ccccc2nc2ccccc12	19.4	25.1%	?	2.94µM*	-0.3	-17.4%
C/C(=N/Nc1nc(-c2ccc(Cl)cc2)cs1)c1cccs1	47.1	/	?	?	14.1	14.9%
COc1ccc(S(=O)(=O)NC(=O)C2(C)CCN2C(=O)C(C)(C)c2ccccc2)cc1 (stereo unspecified)	/	/	/	/	/	0.0%
C=CCN(CC=C)c1cnn(-c2nc3ccccc3[nH]2)c(=O)c1Cl	88.6*	/	-1.5%	-22.0%	27.1*	-7.7%
Cc1cc2nc3c(=O)[nH]c(=O)nc-3n(CC(O)C(O)C(O)CO)c2cc1C (stereo unspecified)	/	7.57µM*	/	13.5µM*	/	/
CCOc1ccccc1NCc1cc(=O)oc2cc(C)ccc12	-13.0	-14.2%	-12.5%	?	11.0	?
O=C(N/N=C/c1ccc([N+](=O)[O-])cc1)c1cccc2cc[nH]c12	21.2	?	6.1%	24.8%	16.1*	-2.5%
COc1ccc(-c2nn(C)c(=O)c3ccccc23)cc1CNC(=O)NC1CCCCC1	13.6	-11.3%	/	-27.8%	0.9	/
Cc1ncc2c(n1)NC(=O)NC2	/	/	4.7%	/	/	13.7%
O=C(NC(=O)c1c(F)cccc1F)Nc1ccccc1SC(F)F	27.6	4.2%	-1.6%	-13.7%	11.0*	3.9%
COc1ccc(CNC(=O)NC2CCCCC2)cc1	32.7*	-5.3%	-5.1%	111.1%	25.9*	5.8%
CC(NC(=O)c1ccnn1C)C1CCCO1 (stereo unspecified)	5.5	?	12.6%	0.9%	-2.1	-9.0%
COc1ccc(CS(=O)(=O)CC2(O)CCN(C(=O)c3cccc(C(F)(F)F)c3)CC2)cc1	-8.1	3.0%	-2.7%	14.7µM*	1.4	-13.3%
c1ccc(Cn2cc(CSc3ccccc3)nn2)cc1	67.2*	91.7%	12.5%	50.3%	38.2*	2.0%
CC(=O)Nc1sc2c(c1C(c1ccccc1Cl)N1CCN(CCO)CC1)CCCC2 (stereo unspecified)	-13.7	?	11.2µM*	?	-4.3	-12.5%
O=C(Cn1cnc2ccccc2c1=O)c1ccc(OC(F)F)cc1	57.1*	4.3%	-5.2%	-8.0%	34.4*	5.3%
Cc1ccc(Cn2c(=N)c(C(=O)NCC3CCCO3)cc3c(=O)n4ccccc4nc32)cc1 (stereo unspecified)	-3.5	?	?	?	-7.5	28.3%
CCOC(=O)N1CCN(C(=O)C[C@@H]2C[C@@]3(C(=O)OC)CCCCC=C3N(CCc3ccc(OC)c(OC)c3)C2=O)CC1	/	/	/	/	/	-6.7%
O=C(Cn1ccc(=O)[nH]c1=O)Nc1ccc(O)c([N+](=O)[O-])c1	/	/	14.6%	/	/	17.8%
Cc1c(C#N)c2ccccc2n1CC(=O)NCc1ccccc1	7.7	-4.8%	-4.5%	?	-1.9	1.4%
SMILES	Shiga toxin inh	Pf growth 96h	HCV inh	Pf growth 48h	Cycloheximide cs	AMA1 RON2 block
c1ccc(Cc2nnc3sc(-c4ccc5c(c4)OCO5)nn23)cc1	/	/	1.8%	/	/	5.0%
CCN(CC)CCCOC(=O)C(c1ccccc1)c1ccccc1	-21.6	?	0.562µM*	?	0.7	7.0%
CC1=C(C(=O)OC2CCCCCC2)C(c2ccc(C)o2)C2=C(CCCC2=O)N1 (stereo unspecified)	+	91.7%	?	?	8.8	0.8%
N#C/C(=C\C=C\c1ccccc1)C(=O)N1CCCC1	70.4*	?	9.1%	7.38µM*	21.7*	-1.5%
Clc1ccccc1Nc1ncnc(-n2cccc2)n1	130.6*	91.2%	-23.5%	85.5%	61.8*	-15.6%
COc1ccc(OC)c(NC(=O)CN(c2ccc(C(C)C)cc2)S(=O)(=O)c2c(C)noc2C)c1	-5.0	10.4µM*	?	/	-4.3	-6.2%
CC1CCCC(C)N1c1ccc(S(=O)(=O)N2CCOCC2)cc1Cl (stereo unspecified)	-2.6	-1.8%	-2.4%	-18.7%	-1.1	-1.8%
Cc1c(-c2cc(C(=O)O)no2)cnn1C	49.7*	30.3%	10.1%	2.2%	29.0*	-2.3%
O=C(ONC1=NCCCCC1)c1cccc([N+](=O)[O-])c1	12.4	?	?	16.8%	9.2	-7.8%
CC(C)C[C@@H](CNCC(=O)[C@H](Cc1ccccc1)NC(=O)c1[nH]cnc1C(=O)N[C@H](CN)CC(C)C)NC(=O)c1nc[nH]c1C(=O)N[C@@H](CC(=O)O)C(=O)O	/	/	23.5%	/	/	54.0%
COC(=O)c1sc(SC)c(S(=O)(=O)C(C)C)c1N/N=C(\C#N)C(=O)c1ccccc1	-12.0	0.0%	7.0%	-8.7%	1.1	-23.5%
CC12CN3CCN(C1)CC(C)(C3)C2=NN	74.1*	?	-4.7%	?	20.6*	23.2%
O=C(Nc1ccccc1C(=O)Nc1ccc(Br)cn1)c1ccccc1Cl	/	?	12.6µM*	?	/	-2.3%
CCOC(=O)Cn1ccc2cc(S(=O)(=O)N3CCCC3)ccc21	/	/	/	/	/	-4.5%
CC(=O)Nc1ccc(NC(=O)C(C)Sc2n[nH]c(=O)n2Cc2ccccc2)cc1 (stereo unspecified)	-2.8	-2.3%	4.8%	3.6%	-4.2	10.7%
CCN(CC)c1ccc2cc(S(=O)(=O)c3ccc(Cl)cc3)c(=O)oc2c1	-10.6	13.1µM*	-3.5%[8.37 µM]	?	-2.9	120.9%
CCCCN1CC(N2CCN(CCN(C)C)CC2)CS1(=O)=O (stereo unspecified)	/	/	/	/	/	18.2%
C[C@@H](NC(=O)[C@@H]1CCCN1C(=O)[C@@H]1CCCN1C(=O)c1cccs1)c1ccccc1	/	/	/	/	/	-5.2%
COc1cc2c(cc1NC(=O)CSc1nccn1C)oc1ccccc12	68.2*	20.7%	2.82µM*	83.4%	43.3*	?
O=C(Oc1ccc(C(=S)N2CCOCC2)cc1)c1ccc([N+](=O)[O-])cc1	/	1.47µM*	-12.4%	13.2%	-3.5	-4.3%

Bioassay records: PubChem BioAssay, National Center for Advancing Translational Sciences (NCATS)
